Assay outcomes as filed in PubChem.
Sampled rows, rich in hits. Any-hit rate of the full collection: about 8.2%.
ELG1 DNA repair = inhibitors of ELG1-dependent DNA repair in HEK293T cells; HEK293T ELG1-luciferase reporter, luminescence, 16 h; DNA damage induced by 5-fluorouridine; Potency, µM (top dose mostly 46.1 µM), for inactives: top-dose activity change, negative = inhibition, actives largely listed as inhibitors; 330,000 compounds, 2.3% hits; also: % is scaled to controls: 0 for no effect and ±100 for the full control effect; nearly all actives have a fitted effect of over 55% in size
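Reporter activity after DNA damage by 5-fluorouridine is monitored. Compound-treated cells incubate 16 hr at 37 °C, then ONE-Glo is added for 30 min before luminescence reading.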
KB-V1 MDR tox = kills drug-selected multidrug resistant KB-V1 cells; KB-V1 MDR cells viability, CellTiter-Glo, 72 h; Potency, µM (highest dose often 46.1 µM), hits mostly cytotoxic; 400,000 compounds, 3.4% hits; AID 1347076; also: % is scaled to controls: 0 for no effect and ±100 for the full control effect; nearly all actives have a fitted effect of over 60% in size
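Readout: CellTiter-Glo luminescence, 10 min after addition. Cells: KB-V1 MDR subline, 72 h at 37 degrees C with compound. Analysis: corrected, normalized data fitted to concentration-effect curves.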
MCF10A rereplic = inducers of DNA re-replication in MCF 10A breast cells; MCF 10A DNA re-replication, Hoechst nuclear intensity, 48 h; Potency, µM (titrated, usually from 46.1 µM), without a hit: at the top dose activity, positive = re-replication, most hits filed as activators; 350,000 compounds, 2.9% hits; also: % of control where 0% means no effect; nearly all actives have a fitted effect of over 50% in size
KB-3-1 tox = kills parental KB-3-1 adenocarcinoma cells; AID 1347075; 400,000 compounds, 1.4% hits; Potency, µM (doses to about 46.1 µM), most hits filed as cytotoxic; KB-3-1 viability, CellTiter-Glo ATP luminescence, 72 h; also: % is scaled to controls: 0 for no effect and ±100 for the full control effect; nearly all actives have a fitted effect of over 60% in size
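Cells are dispensed, compounds pinned in, plates held at 37 °C for 72 h, then CellTiter-Glo is added and luminescence read after 10 minutes. Cell line: parental KB-3-1 in phenol-red-free DMEM, 10% FBS.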
SW480 rereplic = induces DNA re-replication in SW480 colon adenocarcinoma cells | 340,000 compounds, 1.8% hits | SW480 DNA re-replication, Hoechst DNA content imaging, 48 h | Potency, µM (doses to about 46.1 µM), inactives show top-dose re-replication activation, most hits filed as activators; also: % of control where 0% means no effect; nearly all actives have a fitted effect of over 55% in size
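Per well, 250 cells were exposed to pinned compound for 48 hr. Nuclear DNA was visualised with Hoechst (40 min, 37 C) and total object intensity recorded by fluorescence scanning.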
Starred values were filed as active, the others as inactive; i = inactive; ? = inconclusive; . = no result shown; ! = not active in a repeat; [ ] = another dose, or the depositor's remark. Calls follow the shape of the dose curve; as a rule, active = well fitted curve in the direction sought with a large enough effect; inconclusive = small, poorly fitted or top-dose-only effect, or another doubt; inactive = no such curve, though single readings can be large; an effect the other way counts as inactive or inconclusive. Potency is read from the fitted curve at half-maximal effect.

SMILES	ELG1 DNA repair	KB-V1 MDR tox	MCF10A rereplic	KB-3-1 tox	SW480 rereplic
COc1ccccc1NC(=O)CSc1nnnn1-c1ccccc1OC	-9%	i	0.65µM*	i	-33%
N#C/C(=N\Nc1c(Cl)cccc1Cl)C(=O)NN	?	8.2µM*	-14%	15µM*	-3%
COc1ccc(C(=O)NCCc2nnc3ccc(SCC(=O)NCCc4ccc(OC)c(OC)c4)nn23)cc1	-6%	i	-13%	i	21%
O=C(Nc1cc(-c2nc3ncccc3o2)ccc1Cl)c1ccc([N+](=O)[O-])o1	-8%	?	1.3µM*	3.7µM*	1.3µM*
CN(Cc1cccs1)C(=O)c1cccc(S(=O)(=O)N2CCCCCC2)c1	-10%	18µM*	12%	i	-1%
COc1ccc(/C=N/N2CCN(c3ccccc3OC)CC2)cc1OC	18%	?	24%	i	-11%
O=C(Nc1ccc2ccccc2c1)Nc1nnc(-c2ccccc2F)s1	.	i	.	?	.
COc1cccc(NC(CNS(=O)(=O)c2ccc(Cl)cc2)c2ccccc2)c1 (stereo not drawn)	.	i	.	18µM*	.
CC(C)(C)c1ccc(C(=O)N2CCC(=O)N(C(COCc3ccccc3)Cc3ccccc3)CC2)cc1 (stereo not drawn)	?	?	21µM*	?	?
CC(=O)Nc1ccc(-c2ccnc3c2CC(C(=O)Nc2ccc(C(C)C)cc2)O3)cc1 (stereo not drawn)	.	?	.	i	.
CCC(C)NCCCOc1cc(Cl)ccc1Cl (stereo not drawn)	-23%	i	1%	i	-3%
O=C1C2C3C=CC(O3)C2C(=O)N1N=Cc1cccc2ccccc12 (stereo not drawn)	.	i	2%	i	-1%
CCn1cc(CNC(=O)CCSc2nc(-c3ccco3)cc(C(F)(F)F)n2)cn1	?	4.6µM*	?	?	?
COc1cc(OC)cc(-c2cc3nc(C)c(CCC(=O)O)c(C)n3n2)c1	?	i	18µM*	i	0%
Cc1ccnc(NC(=S)N2CCN(c3ccc(Br)cc3)CC2)c1	.	i	.	i	.
CC1CCCCC1NS(=O)(=O)c1ccc(S(=O)(=O)NCc2ccncc2)cc1 (stereo not drawn)	?	16µM*	21%	i	0%
COc1ccc(C2c3c(-c4ccccc4O)n[nH]c3C(=O)N2CCc2ccc(OC)c(OC)c2)cc1 (stereo not drawn)	2.8µM*	?	?	i	-3%
CC(C)[C@H](NC(=O)OC(C)(C)C)c1nnc(SCc2cccc(F)c2)o1	-16%	13µM*	11%	i	?
CCOc1ccc(S(=O)(=O)N(CC(=O)Nc2ccc(OC)c(Cl)c2)c2ccccc2)cc1	.	i	.	i	.
CC(C)Oc1ccc(Cl)cc1Nc1nc(NCCO)nc(N2CCCC2)n1	.	?	23µM*	i	?
O=C(Nc1ccc(Oc2ccccc2)cc1)c1ccc2sc([C@H]3C[C@H](O)[C@@H](CO)O3)nc2c1	.	i	.	i	.
N#Cc1c(-c2ccccc2)cc(-c2cccs2)nc1SCC(=O)O	3%	i	29%	i	-2%
CC[C@H](C)[C@H]1O[C@]2(CC[C@@H]1C)C[C@@H]1C[C@@H](CC=C(C)[C@@H](O[C@H]3C[C@H](OC)[C@@H](O[C@H]4C[C@H](OC)[C@@H](O)[C@H](C)O4)[C@H](C)O3)[C@@H](C)C=CC=C3CO[C@@H]4[C@H](O)C(C)=C[C@@H](C(=O)O1)[C@]34O)O2	.	23µM*	?	7.3µM*	-9%
COc1cccc(/C=C2\SC(=S)N(N3C(=O)CCCC3=O)C2=O)c1	?	i	?	i	5%
COc1cc(/C=C(/C#N)c2ccc(F)cc2)ccc1Oc1ccc([N+](=O)[O-])cn1	0%	2.3µM*	?	?	-3%
SMILES	ELG1 DNA repair	KB-V1 MDR tox	MCF10A rereplic	KB-3-1 tox	SW480 rereplic
CCN(CC)c1nc2ccccc2nc1C(C#N)C(=O)NCCc1ccccc1 (stereo not drawn)	?	i	18µM*	i	?
COc1ccc(C(=O)Cn2c(NCCO)nc3ccccc32)cc1	6%	i	-3%	i	5%
CC1(CCc2ccccc2)NC(=O)NC1=O (stereo not drawn)	.	.	13%	.	-5%
CCN(c1ccccc1)S(=O)(=O)c1ccc(Cl)c(NC(=O)CSc2nc(N)cc(=O)[nH]2)c1	.	i	.	i	.
CCc1ccc(C(=O)/C=C/Nc2ccc(S(=O)(=O)Nc3onc(C)c3C)cc2)cc1	?	i	26µM*	i	13%
Cc1ccc(CN2CCc3c(OCC(=O)Nc4cc(C)ccc4C)cccc3C2=O)cc1	23µM*	.	.	.	.
CCOc1cc(CNCCSc2nnnn2-c2ccccc2)cc(Cl)c1OC	.	i	.	i	.
C/C(N)=C(/C#N)C(=O)CSc1nc2ccccc2c(=O)n1-c1ccc(C)cc1	7.3µM*	.	.	.	.
CCN(C(=O)COC(=O)c1ccc(C=O)cc1)c1c(N)n(Cc2ccccc2)c(=O)[nH]c1=O	-1%	i	17%	i	?
Cc1cccc(N/C=C/c2onc(C)c2[N+](=O)[O-])c1	.	i	36%	?	0%[9.22 µM]
CSCCC(NS(=O)(=O)c1ccc(C)cc1)C(=O)NCC(C)(C)N1CCOCC1 (stereo not drawn)	21%	i	0%	i	-9%
CCOc1ccc(CCNC(=O)C2CCN(Cc3nc(-c4ccccc4C)oc3C)CC2)cc1OCC	.	i	.	i	.
O=C(O)Cc1sc(Nc2ccccc2)nc1-c1ccccc1	.	i	.	i	.
Cc1ccc(NC(=O)CSc2ccc(-c3ccccn3)nn2)c(C)c1	21µM*	i	?	i	-11%
CN(C)CCCN1c2ccc3ccccc3c2Sc2cccc(Cl)c21	.	15µM*	?	?	?
C[C@H](NC(=O)c1ncn2c1C(=O)NC[C@@H]2C)C(=O)OC(C)(C)C	.	i	.	i	.
O=C(c1ccc2c3c(cccc13)CC2)C1CCCN(Cc2cccnc2)C1 (stereo not drawn)	-23%	i	-3%	i	0%
Cc1cc(C)nc(Nc2nc(-c3ccccc3)cs2)n1	?	i	3%	i	-3%
COc1ccc(CC2(CO)CCN(S(=O)(=O)c3sccc3C)CC2)cc1	18µM*	?	11%	i	2%
Fc1ccc(-n2ncc3c(Nc4ccc(Oc5ccc(Cl)cc5)cc4)ncnc32)cc1	.	i	.	i	.
Cc1ccc(C(=O)C[n+]2cc(-c3ccc(C)cc3)n3c2CCCCC3)cc1	16µM*	i	?	0.92µM*	11%
COc1cc(-c2nnc(-c3cc(OC)c(OC)c(OC)c3)o2)cc(OC)c1OC	8.2µM*	i	1%	?	-7%
CCN(CCNC(=O)CN(C)S(=O)(=O)c1cccc2nsnc12)c1ccccc1	23µM*	i	0%	i	-2%
C=C1CC(Cn2cc(Br)c(=O)[nH]c2=O)(c2ccc(-c3ccccc3)cc2)OC1=O (stereo not drawn)	.	i	?	?	?
COc1ccc2[nH]c(=O)c(CN(Cc3ccco3)Cc3nnnn3Cc3ccccc3)cc2c1	0%	7.3µM*	2%	i	2%
Cc1cc(O)c(C(C)C)cc1N=Cc1ccc([N+](=O)[O-])cc1	.	.	18µM*	.	18µM*
